Assay outcomes from PubChem.
Compounds with a hit are over-represented: about 3.7% of the library has one in this group of screens.
TIM10 inh: TIM10 yeast growth inhibition; S. cerevisiae TIM10 strain growth, BacTiter-Glo luminescence, 24 h; inhibition, % at 10 µM; 1.4% of 330,000 active; AID 463195;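 active = inhibition of 40% or more at the single tested concentration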;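 also: wild-type TIM10 isogenic control strain grown at permissive 25 °C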
PfHsp90 set2: inhibits growth of yeast expressing Plasmodium falciparum Hsp90 | inhibition, % at 9.4 µM | S. cerevisiae expressing PfHsp90, BacTiter-Glo ATP, 48 h; yeast lacking PDR1 and PDR3 efflux regulators | AID 504621 | 0.32% of 310,000 active;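 active = every replicate shows inhibition above about 80%, whatever the replicate mean, limit read from the data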;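 also: 0% = DMSO neutral controls and 100% = 20 µM radicicol positive controls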
V-ATPase pHluor: alters yeast V-ATPase proton transport; 0.37% of 350,000 active; S. cerevisiae, pHLuorin cytosolic pH fluorescence; response, % at 10 µM; AID 504577; in the data active = response mostly above about 7.3%, no sharp cut-off; inactive = mostly below about 5.4%; also: actives read high
tim10-1 inh: tim10-1 yeast growth inhibition | S. cerevisiae tim10-1 ts strain growth, BacTiter-Glo, 24 h | AID 463190 | inhibition, % at 20 µM | 2.2% of 330,000 active;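 active = inhibition of at least 40%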;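 also: mutant grown at 25 °C; 0% = DMSO wells with yeast and 100% = wells holding no yeast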
tim23-1 inh: inhibits growth of tim23-1 mutant yeast; S. cerevisiae tim23-1 growth, BacTiter-Glo luminescence, 24 h; inhibition, % at 20 µM; 1.3% of 330,000 active; AID 463212;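 active = growth inhibition of the mutant yeast at or above 50%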;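 also: temperature-sensitive mutant grown at 25 °C; plate controls were DMSO-treated mutant yeast for no effect and medium wells lacking yeast for full effect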
tim10-1 confirm: confirmation of tim10-1 mutant yeast growth inhibitors. inhibition, % at 20 µM. shares compounds with tim10-1 inh. AID 463213. S. cerevisiae tim10-1 ts strain growth, BacTiter-Glo, 24 h. 56% of 7,400 active;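 active = inhibition of yeast growth at or above a set limit in either of two repeat tests at 20 µM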;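 also: tim10-1 mutant grown at permissive 25 °C to find synthetic lethal compounds; 0% = DMSO yeast wells and 100% = medium wells without yeast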
tim10 confirm: confirmation of TIM10 yeast growth inhibitors; shares compounds with TIM10 inh; S. cerevisiae tim10 strain growth, BacTiter-Glo luminescence, 24 h; inhibition, % at 10 µM; 63% of 4,600 active; AID 463215;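 active = inhibition of yeast growth at or above a set limit in either of two replicates at 10 µM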;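 also: this counterscreen used the strain with wild-type TIM10; 0% = yeast with DMSO and 100% = medium wells lacking yeast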
tim23-1 confirm: confirmation of tim23-1 mutant yeast growth inhibitors. 83% of 4,400 active. inhibition, % at 20 µM. S. cerevisiae tim23-1 growth, BacTiter-Glo luminescence, 24 h. shares compounds with tim23-1 inh. AID 463218;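 active = inhibition above about 39% in either of two replicate wells at 20 µM, limit read from the data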;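 also: temperature-sensitive tim23-1 mutant grown at 25 °C; 0% = DMSO wells with yeast and 100% = medium wells without yeast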
Numbers without * were called inactive; / = not tested or not shown.

SMILES | TIM10 inh | PfHsp90 set2 | V-ATPase pHluor | tim10-1 inh | tim23-1 inh | tim10-1 confirm | tim10 confirm | tim23-1 confirm
Cc1nc2cc(C(=O)NCc3ccc4c(c3)OCO4)ccc2n1-c1ccc(Br)cc1 | 15 | 6 | 1 | 47* | 52* | 39* | / | 48*
O=C1Nc2ccc(Br)cc2/C1=C/C1CC=CCC1 (configuration not stated) | 59* | 103* | 0 | 59* | 59* | 50* | 71* | -22
Cc1cccc(/C(N)=N/OC(=O)c2ccoc2C)c1 | 55* | -48 | 3 | 44* | 67* | 55* | 39* | 50*
Cc1cc(=O)n(C(C)c2ccccc2)n1C(C)c1ccccc1 (configuration not stated) | / | 10 | -3 | / | / | / | / | /
O=C(c1cccc(Br)c1)c1conc1C(=O)c1ccco1 | 43* | -8 | 0 | 48* | 54* | 44* | 38* | 59*
COc1ccc(NC(=O)/C(C#N)=C/c2ncc([N+](=O)[O-])n2C)c(OC)c1 | 25 | 15 | 6 | 58* | 84* | 66* | / | 81*
CCc1c(C)nc(Nc2nc(C)c3cc(OC)ccc3n2)[nH]c1=O | 46* | -11 | 1 | 42* | 53* | 31* | -9 | 52*
CCOC(=O)C(Cc1ccccc1)NC(=O)CCc1c(C)nc2ncnn2c1C (configuration not stated) | -2 | 18 | 5 | 14 | 1 | / | / | /
Cc1sc2c(=O)n3c(nc2c1C(=O)NC1CCCCC1)CCCCC3 | 8 | 16 | -2 | 28 | 38 | / | / | /
COc1ccccc1C(=O)Nc1nc2ccccc2[nH]1 | 68* | 99* | -1 | 67* | 85* | 66* | 55* | 83*
COc1cccc(C(=O)O/N=C(\N)Cc2ccc(Cl)cc2)c1 | 85* | -15 | -1 | 53* | 58* | 30 | -2 | 43*
CCOc1ccccc1NC(=O)c1nc(S(=O)(=O)Cc2ccccc2)ncc1Cl | 32 | -58 | -4 | 59* | 78* | 41* | / | 74*
C=C1CCC[C@]2(C)C[C@H]3OC(=O)C(CN[C@@H](C)c4ccccc4)[C@H]3CC12 (some centres not stated) | / | -10 | 2 | / | / | / | / | /
COc1ccc(-c2cc(C(=O)N3CCN(c4ccccc4F)CC3)c3ccccc3n2)c(OC)c1 | 39 | 104* | 1 | 54* | 57* | 58* | / | 58*
Nc1ncnc2c1ncn2C1OC(COP(=O)(O)O)C(O)C1O (configuration not stated) | 73* | 97* | 12 | 85* | 81* | 84* | 60* | 88*
O=[N+]([O-])c1c(NCCCO)cc(N2CCCCCC2)c2nonc12 | 7 | 23 | 6 | 13 | 10 | / | / | /
CN(C)c1cccc(C(=O)Nc2nc3ccccc3[nH]2)c1 | 15 | -11 | 5 | -9 | -11 | / | / | /
CCN(CC)CCNc1ncnc2c1sc1nc(N3CCOCC3)c3c(c12)CCCC3 | 24 | -6 | 0 | 9 | 16 | / | / | /
N#C/C(=C\c1ccc[nH]1)Sc1nc2ccccc2s1 | 14 | -32 | -1 | 42* | 54* | 30* | / | 48*
Nc1nc2sc3c(c2c(=O)s1)CCCC3 | 44* | -93 | 0 | 54* | 73* | 25 | 33* | 52*
Oc1c(Br)cc(C2N=C(c3ccccc3)NO2)cc1Br (configuration not stated) | 33 | -3 | 7 | 44* | 67* | 58* | / | 68*
Cc1ccc(S(=O)(=O)Nc2ccc(S(=O)(=O)Nc3nccs3)cc2)c([N+](=O)[O-])c1 | 52* | -24 | 0 | 54* | 50* | 55* | 47* | 52*
COc1ccc(C(CC(=O)O)c2cc(OC)c(OC)c(OC)c2)cc1OC (configuration not stated) | / | 3 | 6 | / | / | / | / | /
COc1ccc(C(=S)N2CCOCC2)cc1OC(=O)c1cc(OC)c(OC)c(OC)c1 | 4 | -13 | -4 | 20 | 21 | / | / | /
Oc1ccc(Br)cc1-c1n[nH]c(=S)n1Cc1ccccc1 | 18 | -19 | 3 | 18 | 25 | / | / | /
SMILES | TIM10 inh | PfHsp90 set2 | V-ATPase pHluor | tim10-1 inh | tim23-1 inh | tim10-1 confirm | tim10 confirm | tim23-1 confirm
COCCNC(=O)/C(C#N)=C/c1ccccc1Br | 76* | -7 | 1 | 72* | 79* | 74* | 68* | 77*
COc1ccc(CNC(=O)CCn2nc(C)c3c(C)n(-c4ccccc4)nc3c2=O)c(OC)c1 | -2 | 3 | -2 | 12 | 20 | / | / | /
CN(Cc1ccccc1)c1nc(CN2CCOCC2)nc2scc(-c3ccccc3)c12 | 55* | 2 | -1 | 47* | 65* | 42* | 40* | 61*
CCN(CC)c1ccc(C(=O)NNC(=O)CCl)cc1 | 3 | / | 0 | -3 | 8 | / | / | /
O=C(CCn1nc(-c2ccc(Cl)cc2)ccc1=O)N1CCN(c2ccc(F)cc2)CC1 | 10 | 6 | 3 | 24 | 12 | / | / | /
O=C(c1ccc(F)cc1)N1CCC(C(=O)N2CCN(S(=O)(=O)c3cccc([N+](=O)[O-])c3)CC2)CC1 | 16 | / | -2 | 2 | -10 | / | / | /
C[C@H](CO)N1C[C@H](C)[C@H](CN(C)Cc2ccncc2)Oc2cc(-c3ccccc3F)ccc2S1(=O)=O | / | / | -1 | / | / | / | / | /
COc1ccc(OC)c(/C=N/NC2=NS(=O)(=O)c3ccccc32)c1 | 15 | 18 | 4 | -8 | -2 | / | / | /
Cc1ccc(Nc2cc(C)nn2-c2nc(C)cc(=O)[nH]2)cc1 | 76* | 105* | 4 | 63* | 68* | 47* | -17 | 52*
FC(F)C(F)(F)c1cc(-c2ccc(Cl)cc2)n[nH]1 | 22 | / | 1 | 52* | 52* | 42* | / | 41*
O=C(Nc1ccc(Br)c(C(F)(F)F)c1)c1ccc(C(F)(F)F)cc1 | 72* | / | 0 | 45* | 81* | 48* | 81* | 5
COc1cc(Cl)ccc1OCc1cc(C(=O)NC(C)Cc2cccnc2)no1 (configuration not stated) | -3 | -5 | -3 | 13 | 6 | / | / | /
O=C(NNC(=S)NC(=O)c1ccccc1[N+](=O)[O-])c1ccccc1 | 17 | -24 | 4 | 9 | 14 | / | / | /
CC(C)(C)c1ccc(C(=O)CC(=O)c2cc(Cl)ccc2O)cc1 | 20 | 20 | 0 | 36 | 21 | / | / | /
Cc1ccc(S(=O)(=O)Nc2nccs2)cc1[N+](=O)[O-] | 0 | 16 | -1 | -16 | 12 | / | / | /
COc1ccc(-c2nc(-c3cccc(C)c3)no2)cc1OC | 21 | 5 | 3 | 19 | 0 | / | / | /
CC1CCN(c2nnc(-c3ccccc3)c3ccccc23)CC1 | 12 | -20 | -1 | 41* | 69* | 0 | / | 34
C[C@@]12CCC=C[C@H]1[C@H](c1ccccc1Br)N(Cc1ccccc1)C2=O | 40* | -28 | 2 | 43* | 63* | 51* | 48* | 55*
